Source: PubChem BioAssay
Most compounds without a hit are left out; they make up all but 4% or so of the library.
Mtb betalactam – beta-lactam sensitization of Mtb H37Rv. hit rate 0.27% among 330,000. inhibition, % at 25 µM. M. tuberculosis H37Rv growth with meropenem, percent inhibition;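 further: growth measured after seven days incubation then overnight dye step; 0% = bacteria only wells and 100% = bacteria with antibiotic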
Rv3671c protease – Rv3671c (M. tuberculosis) protease inhibition; P9WHR9; AID 2606; inhibition, % at 5.96 µM; hit rate 0.048% among 320,000; in the data active means inhibition above about 38%;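 further: extracellular domain of Rv3671c used as enzyme; 0% = enzyme with DMSO and 100% = no enzyme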
RecA splice inh – blocks M. tuberculosis RecA intein splicing; inhibition, % (test concentration not listed); hit rate 0.75% among 290,000; AID 2221; P9WHJ3; cell-free RecA intein splicing, fluorescence; in the data active means inhibition above about 30%;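 further: 0% = vehicle wells and 100% = reference inhibitor control wells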
Target sequence (P9WHJ3 whole entry, looked up, canonical isoform): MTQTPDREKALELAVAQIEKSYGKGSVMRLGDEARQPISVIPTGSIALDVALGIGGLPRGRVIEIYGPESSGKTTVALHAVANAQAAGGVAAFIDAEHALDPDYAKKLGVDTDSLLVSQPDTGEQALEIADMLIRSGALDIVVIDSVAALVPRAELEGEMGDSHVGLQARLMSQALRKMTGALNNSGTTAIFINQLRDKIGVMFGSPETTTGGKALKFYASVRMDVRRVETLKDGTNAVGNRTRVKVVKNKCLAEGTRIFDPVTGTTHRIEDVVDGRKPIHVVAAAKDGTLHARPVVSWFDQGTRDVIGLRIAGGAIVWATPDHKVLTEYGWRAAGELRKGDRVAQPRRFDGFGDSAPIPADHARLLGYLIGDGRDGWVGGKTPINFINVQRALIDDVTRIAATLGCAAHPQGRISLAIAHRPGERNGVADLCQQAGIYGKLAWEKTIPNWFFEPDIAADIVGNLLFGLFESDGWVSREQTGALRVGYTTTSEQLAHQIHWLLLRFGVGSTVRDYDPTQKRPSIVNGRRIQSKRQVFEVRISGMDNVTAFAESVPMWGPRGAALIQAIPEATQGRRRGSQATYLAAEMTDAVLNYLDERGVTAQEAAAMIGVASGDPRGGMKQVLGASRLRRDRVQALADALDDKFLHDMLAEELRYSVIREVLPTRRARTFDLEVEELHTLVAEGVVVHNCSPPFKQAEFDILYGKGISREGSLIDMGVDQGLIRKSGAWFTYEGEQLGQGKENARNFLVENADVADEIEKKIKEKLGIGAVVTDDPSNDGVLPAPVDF
FBA Mtb inh – inhibits M. tuberculosis FBA enzyme | purified M. tuberculosis FBA, fluorescence read-out | hit rate 2.3% among 360,000 | inhibition, % at 1 µM | AID 588726 | P9WQA3; in the data active means inhibition above about 27%;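 further: 0% = vehicle and 100% = reference inhibitor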
Mtb UGM inh – inhibitors of M. tuberculosis UDP-galactopyranose mutase; P9WIQ1; purified UGM, fluorescence polarization probe displacement; inhibition, % at 10 µM; hit rate 0.06% among 320,000; in the data active means inhibition above about 10%, passing the limit was not always enough
GDH-TPI counter-1 – counter-screen for M. tuberculosis FBA inhibitors: GDH-TPI coupled enzymes | inhibition, % at 4.8 µM | GDH-TPI coupled enzyme counterscreen, NADH absorbance | hit rate 1.2% among 360,000 | AID 588335; in the data active means inhibition above about 30%;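 further: 0% = DMSO wells and 100% = wells lacking the enzyme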
Mtb FBA confirm – Mtb FBA inhibition, confirmed; shares compounds with FBA Mtb inh; purified M. tuberculosis FBA, fluorescence read-out; inhibition, % at 1 µM; hit rate 78% among 5,600; AID 651616; in the data active means inhibition above about 27%;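 further: 0% = vehicle wells and 100% = reference inhibitor wells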
GDH-TPI counter-2 – inhibits GDH-TPI coupling enzymes, flagging Mtb FBA hits | shares compounds with FBA Mtb inh | GDH-TPI coupled enzyme counterscreen, fluorescence | inhibition, % at 1 µM | hit rate 81% among 5,600 | AID 652141; in the data active means inhibition above about 10%
GDH-TPI dose – GDH-TPI dose response counter-screen for Mtb FBA; AID 652145; GDH-TPI coupled enzyme assay, fluorescence, artifact counterscreen; IC50, µM; shares compounds with FBA Mtb inh; hit rate 79% among 170
Numbers without * were called inactive; / = not tested or not shown; + = active, no number. Unless noted, how the calls were made is not given here.

SMILES | Mtb betalactam | Rv3671c protease | RecA splice inh | FBA Mtb inh | Mtb UGM inh | GDH-TPI counter-1 | Mtb FBA confirm | GDH-TPI counter-2 | others
CCNC(=S)N(CCCN(CC)CC)Cc1cc2cc3c(cc2[nH]c1=O)OCO3 | -7.5 | -3.4 | -5.6 | 24.3 | 0.3 | 21.5 | / | /
CCCCNc1c(-c2cccc(-c3ccc(OC)cc3)c2)nc2ccc(C)cn12 | 98.0 | 0.2 | 0.7 | 30.7* | 0.9 | 5.7 | 6.6 | 2.3
CC(C)N(C(=O)CSc1ccc(S(=O)(=O)N2CCCCC2)cn1)C(C)C | -1.0 | -0.6 | / | 2.9 | 0.0 | 1.6 | / | /
COc1ccc(CCNC(=O)c2cc(-c3ccco3)nc3ccccc23)cc1 | -18.3 | 0.5 | 9.9 | / | -1.4 | / | / | /
COc1ccc(-c2csc(-c3ccc(O)cc3)n2)cc1 | 63.3 | 2.0 | 12.0 | 11.3 | 1.8 | -7.7 | / | /
CCn1c(SCC(=O)N/N=C/C(C)=C/c2ccco2)nnc1-c1ccccc1 | 5.0 | -1.6 | -1.5 | -0.9 | 1.5 | 21.5 | / | /
Cc1ccc(S(=O)(=O)NCCC(=O)OC(C)C(=O)NC2CC2)cc1 (configuration not stated) | / | / | / | 2.4 | / | 8.4 | / | /
CC(C)(C)c1cc(C(=O)NCC(=O)OCC(=O)c2cccc([N+](=O)[O-])c2)cc(C(C)(C)C)c1 | 6.5 | -9.1 | -0.9 | -3.0 | 0.2 | -3.7 | / | /
COc1cc(-c2nc3ccc(C)cn3c2NCc2ccccc2)ccc1-c1cccc(Cl)c1 | 26.1 | 6.3 | / | 39.5* | -0.5 | 8.8 | 8.2 | -2.1
CC(=O)Nc1cc(NC(C)=O)cc(C(=O)OC(C)C(=O)Nc2ccc(S(=O)(=O)N3CCCC3)cc2)c1 (configuration not stated) | -8.9 | 3.8 | 0.2 | -5.6 | 1.8 | -4.2 | / | /
OCCCNc1ncnc2sc3c(c12)CCN(Cc1ccccc1)C3 | -0.9 | 5.6 | -17.7 | 71.8* | 0.6 | 10.9 | 76.2* | 61.9*
CN1C2CC(OC(=O)C(CO)c3ccccc3)CC1C1OC12 (configuration not stated) | / | 2.9 | 0.5 | 1.6 | 2.1 | / | / | /
CCOC(=O)c1c(-c2ccccc2)oc2ccc(OCC(O)CNCCN(C)C)cc12 (configuration not stated) | 92.3 | -1.8 | -3.9 | 42.0* | -1.4 | 7.4 | 0.9 | -0.6
CC1(C(=O)N(CC(=O)NC2CCCC2)C2CCCC2)CC(=O)N=C2C=CC=CN21 (configuration not stated) | -2.3 | 11.7 | -2.6 | 110.3* | -0.2 | 25.0 | -1.0 | -5.3
N#Cc1nn(-c2ccccc2)nc1N1CCCCC1 | 32.0 | 1.0 | 10.3 | 38.3* | 0.5 | 11.7 | 129.4* | 106.0*
CCOc1ccc(N(CC(=O)Nc2c(C)cccc2C)S(=O)(=O)c2c(C)[nH]c(=O)[nH]c2=O)cc1 | -3.4 | -4.2 | -1.2 | 90.6* | -1.5 | 17.3 | 84.7* | 53.4*
O=c1ccccn1CCOc1ccc(Cl)cc1 | -2.3 | -4.1 | / | 3.5 | 0.3 | 3.4 | / | /
CC(C)Cn1cc(-c2cccc3nccn23)cn1 | / | / | / | 105.0* | / | 4.4 | -0.4 | -1.6
O=C(c1cc2c(s1)CCCC2)N1CCN(c2ccccc2)CC1 | -6.8 | 1.0 | 3.2 | 34.4* | -0.3 | -1.3 | 83.5* | 66.8*
N=C1SCC(=O)N1/N=C/c1ccccc1 | -4.7 | 5.5 | 1.1 | -3.5 | 1.5 | 6.9 | / | /
CC(C)CC(=O)NS(=O)(=O)c1ccc(N)cc1 | -8.0 | 4.4 | / | -0.3 | -2.3 | 5.0 | / | /
CS(=O)(=O)Nc1ccc(C2=NN(C(=O)c3ccco3)C(c3ccc(F)cc3)C2)cc1 (configuration not stated) | 3.7 | -3.9 | 4.0 | 74.5* | 4.6 | 30.4 | 61.9* | 48.5*
N#CC1(C#N)C(c2ccccc2)OC23CCCCCC2C1(C#N)C(=N)O3 (configuration not stated) | 1.3 | -8.0 | -58.1 | 40.9* | 1.6 | 2.2 | 40.4* | 33.9*
CC(=O)C(C)Oc1ccc2c3c(c(=O)oc2c1C)CCCC3 (configuration not stated) | 98.8 | -3.0 | 1.4 | 60.9* | -0.8 | 15.9 | 87.6* | 69.8*
